Laboratory results as given in PubChem BioAssay AID504766 (The Scripps Research Institute Molecular Screening Center, 2011).
Out of some 340,000 compounds screened, about 3,400 (1%) were called active. The sample holds actives, similar compounds and a random draw of the others, so the mix is not that of the screen.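 Rule for the calls: active = inhibition above the mean over all tested compounds plus 3 SD (cut at about 4.2% in these data); inactive = the rest.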

The compounds below were run against Nuclear receptor subfamily 0 group B member 1 (Homo sapiens) (UniProt P51843) (assay: relief of DAX1 transcriptional repression – cell-based, HEK293, Gal4-DAX1, luciferase luminescence, primary screen (AID 504766;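 note: 0% = DAX1-transfected cells with DMSO and 100% = empty-vector control cells with DMSO; inhibition shows as a rise in luminescence from relieved DAX1 repression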)). Conditions: HEK293 Gal4-DAX1 luciferase reporter, at 6.75 µM, stronger effect = higher value.
Chain of Nuclear receptor subfamily 0 group B member 1 (Homo sapiens) (P51843 207-470 limits assumed): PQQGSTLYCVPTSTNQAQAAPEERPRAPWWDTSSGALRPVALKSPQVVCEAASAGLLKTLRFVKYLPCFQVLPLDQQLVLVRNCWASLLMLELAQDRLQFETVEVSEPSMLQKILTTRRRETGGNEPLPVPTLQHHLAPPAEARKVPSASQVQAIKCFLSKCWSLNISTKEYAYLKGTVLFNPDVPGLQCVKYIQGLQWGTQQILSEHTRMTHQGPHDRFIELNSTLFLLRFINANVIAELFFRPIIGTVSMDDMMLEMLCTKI
Cc1cccc(C)c1NC(=O)CNC(=O)c1ccc(N2CCOCC2)c([N+](=O)[O-])c1 was tested, and the inhibition was 0.52% (inactive). With Cc1ccc(-c2ccc(C3=CC(=O)CC(C)(C)C3=O)cc2)cc1 the inhibition was 3.24% (inactive). With CN(C)/C=C(/C(=O)c1ccc(Cl)c(Cl)c1)c1nnnn1-c1ccccc1 the inhibition was 8.45% (active). With COc1ccc(/C=C(/NC(=O)c2ccco2)C(=O)Nc2ccc(C(C)=O)cc2)cc1 the inhibition was 4.81% (active). For Cc1ccc(S(=O)(=O)N2CCC(C(=O)N3CCCCCCC3)CC2)cc1, the inhibition was -0.36% (inactive). For COc1cccc(NC(=S)NC(=O)c2c(Cl)c(C)nn2C)c1, the inhibition was 4.28% (active). With CC(=O)c1ccc(Oc2cc(C)nc(-n3nc(C)cc3C)n2)cc1 the inhibition was 0.1% (inactive). In the case of Cc1cccc(Oc2c([N+](=O)[O-])c(=O)n(C)c3ccccc23)c1, the inhibition is reported as 5.15% (active). O=C(CN1CCCC1)Nc1sc2c(c1C(=O)Nc1ccccc1)CCCC2 was tested, and the inhibition was 1.85% (inactive). With Cc1ccc(Nc2nc(N)nc(CSc3nnc(C)s3)n2)cc1 the inhibition was 4.29% (active). For COC(=O)/C=C/C(=O)NCc1ccco1, the inhibition was 1.74% (inactive). COc1cc(NC(=O)CSc2nnc3ccc(-c4ccncc4)nn23)cc(OC)c1 was tested, and the inhibition was 0.29% (inactive). COc1ccc(C(=O)OCC(=O)c2cc(C)n(CC3CCCO3)c2C)cc1[N+](=O)[O-] (centres undefined) was tested, and the inhibition was 0.28% (inactive). With COc1ccc(NC(=O)c2cc(=O)[nH]c3ccccc23)cc1S(=O)(=O)N1CCOCC1 the inhibition was 1.51% (inactive). With CC1C/C(=N/NC(=O)c2cccs2)CC(C)(C)C1 (centres undefined) the inhibition was 5.93% (active). Cc1cccc(C(=O)C(O)(c2ccccc2)C2CCCCC2=O)c1 (centres undefined) was tested, and the inhibition was 0.38% (inactive). CCN(CC)C(=O)C1=C(C)N(Cc2ccccc2)C(=O)C(CC(=O)NC(c2ccccc2)c2ccccc2)C1 (centres undefined) was tested, and the inhibition was -0.09% (inactive). With C[C@H]1CN([C@@H](C)CO)S(=O)(=O)c2ccc(Br)cc2O[C@H]1CN(C)C(=O)c1cnccn1 the inhibition was -0.34% (inactive). For O=C(NCC(=O)N(c1ccccc1)C(C(=O)NCC1CCCO1)c1ccccc1)c1cccs1 (centres undefined), the inhibition was -0.74% (inactive). For C[C@H](CO)N1C[C@H](C)[C@H](CN(C)C(=O)Nc2ccc3c(c2)OCO3)Oc2ncc(Br)cc2C1=O, the inhibition was 2.47% (inactive). In the case of COc1ccc(-c2ccc3[nH]c4c(c3c2)CCN2C[C@H]3[C@H](C)ON(C)[C@H]3C[C@@H]42)cc1, the inhibition is reported as -1.11% (inactive). In the case of C[C@@H]1CN([C@@H](C)CO)C(=O)c2c(c3ccccc3n2C)-c2ccccc2CO[C@H]1CN(C)C(=O)C1CC1, the inhibition is reported as 0.47% (inactive). For Cc1cccc(C(=O)NC2CCN(CC(=O)Nc3cccc(Cl)c3)CC2)c1, the inhibition was 0.29% (inactive). With Cc1[nH]n(-c2ccccc2)c(=O)c1CCOC(=O)c1ccc(C(F)(F)F)cc1 the inhibition was 5.49% (active). Cn1c2c(c(=O)n(C)c1=O)C(c1cccc(F)c1)C(C#N)=C(N)O2 (centres undefined) was tested, and the inhibition was 5.95% (active). With CCOc1cc(/C=N/NC(=O)c2c(C)nc3ccc(Cl)cn23)ccc1O the inhibition was 0.71% (inactive). CC(=O)N1C(=O)C2(Nc3ccccc3N2)c2ccccc21 was tested, and the inhibition was 0.59% (inactive). With COc1ccc(NC(=O)CN2C(=O)CSc3ccc(S(=O)(=O)N4CCC(C)CC4)cc32)cc1 the inhibition was -0.82% (inactive). OCCC1CN(Cc2cccc(OC3CCCC3)c2)CCN1Cc1ccsc1 (centres undefined) was tested, and the inhibition was 5.86% (active). For CCN(CC)C(=O)C(C)N1c2cccc3cccc(c23)S1(=O)=O (centres undefined), the inhibition was 0.49% (inactive). With O[C@H]1C[C@H](c2ccc(Cl)cc2)N(Cc2cccs2)C[C@@H]1n1cc(C2CC2)nn1 the inhibition was 0.67% (inactive). For Cc1csc(=O)n1CCC(=O)OCC(=O)Nc1ccc(N2CCOCC2)cc1, the inhibition was 0.99% (inactive). O=C(COC(=O)c1ccc(O)cc1O)c1ccc2c(c1)OCCO2 was tested, and the inhibition was -0.46% (inactive). For CCCN(C(=O)CSc1nnnn1C)c1c(N)n(Cc2ccccc2)c(=O)[nH]c1=O, the inhibition was 5.42% (active). With CSc1ncnc2c1ncn2CCCNCc1ccco1 the inhibition was 0.14% (inactive). With Nc1cccc(OCCCCCOc2cccc(N)c2)c1 the inhibition was -0.21% (inactive). COc1ccc(NC(=O)C(C)SCc2ccccc2)cc1 (centres undefined) was tested, and the inhibition was 6.52% (active). With Cc1ccc([C@H]2C[C@H](O)[C@@H](n3cc(COC(=O)c4ccccc4)nn3)CN2CC2CCCCC2)cc1 the inhibition was 2.07% (inactive). With CC1(c2cccc(N)c2)OCCO1 the inhibition was 0.74% (inactive). For CCCOC(=O)c1[nH]c2c(c1C)C(=O)CC(c1cccs1)C2 (centres undefined), the inhibition was 1.32% (inactive). For CCOC(=O)c1cc(-c2sc(NC(=O)c3ccccc3)nc2C)n(Cc2ccccc2)n1, the inhibition was -1.03% (inactive). CC(Sc1nnnn1C)C(=O)NC(=O)NC1CCCCC1 (centres undefined) was tested, and the inhibition was 4.23% (active). COc1ccc(N2C(=O)c3ccccc3NC2c2ccc(OC)c(CN3CCOCC3)c2)cc1 (centres undefined) was tested, and the inhibition was 3.5% (inactive). With CC(C)c1ccc(C=NNc2ccc([N+](=O)[O-])cn2)cc1 the inhibition was 4.47% (active). For Cn1c(SCC(=O)Nc2cccc(NC(=O)c3cccs3)c2)nnc1-c1ccncc1, the inhibition was -0.64% (inactive). For Cc1cc2cc3n(c2nn1)N=C(Cl)CC3, the inhibition was 1.28% (inactive). In the case of COc1cc(SC)ccc1C(=O)N(Cc1ccccc1)c1ccccc1, the inhibition is reported as -0.88% (inactive). For COc1ccc(NC(=O)CSc2nnnn2-c2cccc(OC)c2)cc1, the inhibition was 0.03% (inactive). Cc1ccc(S(=O)(=O)N2C[C@@H](C)[C@]3(C2)[C@H](O)[C@H](OC(=O)NCc2ccccc2)C[C@H]2C(=O)N(c4ccccc4)C(=O)[C@H]23)cc1 was tested, and the inhibition was 0.21% (inactive). For O=C(NCCc1ccco1)c1ccc(OCc2cn3ccccc3n2)cc1, the inhibition was 0.65% (inactive). For COC(=O)C1C(=O)c2c([nH]c(C(=O)OCCSC)c2C)CC1C (centres undefined), the inhibition was 5.56% (active). For COc1ccc(/C=C2/CCCc3ccccc3C2=O)cc1, the inhibition was -1.11% (inactive). In the case of COc1ccc(C(CNC(=O)CSc2ccccc2)N2CCOCC2)cc1 (centres undefined), the inhibition is reported as 1.43% (inactive). CC1(C)CC(=O)C=C(c2ccc(COC(=O)c3cc(F)cc(F)c3)cc2)C1=O was tested, and the inhibition was -0.88% (inactive). Cc1cccc(S(=O)(=O)N(C)C[C@H]2OCc3cnnn3CCCC(=O)N([C@@H](C)CO)C[C@H]2C)c1 was tested, and the inhibition was 2.68% (inactive). With O=C(Nc1ccccc1F)c1ccc2c(c1)OCO2 the inhibition was 4.59% (active). For CC(=O)NC(Cc1c[nH]c2ccccc12)C(=O)O (centres undefined), the inhibition was 9.87% (active). Cc1cccc(NC(=O)C(C)SCc2ccccc2)c1 (centres undefined) was tested, and the inhibition was -1.2% (inactive). O=C(NCc1nnnn1-c1ccc(Cl)cc1)c1ccc2c(c1)OCO2 was tested, and the inhibition was 0.46% (inactive). In the case of COC(=O)[C@H]1C[C@H](OC(=O)NCc2ccccc2)[C@@]2(O)CN(S(=O)(=O)c3ccc(C)cc3)CC2[C@H]1C(=O)OC (some centres undefined), the inhibition is reported as 0.61% (inactive). In the case of Cc1nc(-c2ccccc2)sc1C(=O)/C=C/N(C)C, the inhibition is reported as 3.31% (inactive). In the case of CCSc1nc2sc3c(c2c(=O)n1-c1ccc(C)cc1)CCN(C)C3, the inhibition is reported as 0.31% (inactive). With COc1ccc(NC(=O)N(C)C[C@@H]2OCc3cn(nn3)CCCC(=O)N([C@H](C)CO)C[C@H]2C)c(OC)c1 the inhibition was -0.22% (inactive). For COCOCCn1cc(CN2CCS(=O)(=O)N(Cc3ccc(-c4cccc(N(C)C)c4)cc3)C(CC(C)C)C2=O)nn1 (centres undefined), the inhibition was 2.25% (inactive). With Cn1c(=O)n(C)c2cc(/C=N/NC(=O)c3cccc(Br)c3)ccc21 the inhibition was -2.01% (inactive). In the case of COc1ccc(C=C2CCC3C(CCCC34OCCO4)C2=O)cc1 (centres undefined), the inhibition is reported as 1.37% (inactive). For CN1OC[C@@H]2CN(C(=O)c3ccc(-c4ccccc4)cc3)[C@H](c3ccc(-c4cccc(F)c4)cc3)C[C@@H]21, the inhibition was -0.68% (inactive). CNC(=O)C[C@H]1C(=O)N(c2ccc(OC)cc2)C[C@@H]1Cc1ccccc1 was tested, and the inhibition was 0.14% (inactive). In the case of COc1ccc(C(=O)OCC(=O)NCCCc2ccccc2)cc1OC, the inhibition is reported as -0.04% (inactive). For Cc1c(NC(=O)CSCc2ccccc2)cccc1C(=O)O, the inhibition was 0.3% (inactive). For CCOC(=O)C=Cc1ccc(C(=O)OCC)[nH]1, the inhibition was -1.29% (inactive). With CC(=O)NN1C(=O)c2ccccc2NC1c1ccccc1 (centres undefined) the inhibition was -1.71% (inactive). For C=CCOc1ccccc1CNn1c(C)n[nH]c1=S, the inhibition was 0.12% (inactive). For O=C(Nc1ncccc1O)c1ccc(S(=O)(=O)N2CCCC2)cc1, the inhibition was 2.95% (inactive). In the case of CC1=C(C(=O)N(C)C)CC(CC(=O)NCCc2ccccn2)C(=O)N1CCC1=CCCCC1 (centres undefined), the inhibition is reported as 1.44% (inactive). For CN1CCN(c2nc(Nc3ccc(O)cc3)nc3ccccc23)CC1, the inhibition was 0.71% (inactive). For O=C(NCCCn1ccnc1)c1cc(-c2ccccc2)on1, the inhibition was 4.72% (active). With CCN(CC)C(=O)C1=C(C)N(Cc2ccc(C(C)(C)C)cc2)C(=O)C(CC(=O)NCc2cccc3ccccc23)C1 (centres undefined) the inhibition was -0.14% (inactive). COCCNC(=O)CSc1nc(N)c(NC(=O)c2ccco2)c(=O)[nH]1 was tested, and the inhibition was 0.48% (inactive). With O=C(CN1CCCSc2ccccc21)N1CCN(S(=O)(=O)c2ccccc2)CC1 the inhibition was 0.49% (inactive). With N#Cc1c(NC(=O)C2CCCO2)sc2c1CCCCC2 (centres undefined) the inhibition was 4.7% (active). With CN(C)CCNc1ccc(-c2n[nH]c(=O)c3ccccc23)cc1[N+](=O)[O-] the inhibition was 4.46% (active). With O=C(CCc1ccc(S(=O)(=O)N2CCOCC2)cc1)NN=C1CCCCCCC1 the inhibition was 0% (inactive). For COc1ccccc1OCC(=O)O/N=C(\N)c1ccccn1, the inhibition was 2.91% (inactive). With Cn1c(=O)n(C)c2cc(C(=O)Nc3ccc4c(c3)OCO4)ccc21 the inhibition was 13.2% (active). CC1(C)CC(=O)C/C(=N\NC(=O)c2cccs2)C1 was tested, and the inhibition was -0.39% (inactive). For c1c2c(cc3sc(N4CCCCC4)nc13)OCCO2, the inhibition was -5.28% (inactive). In the case of N/C(=N\OS(=O)(=O)c1cccc([N+](=O)[O-])c1)c1ccncc1, the inhibition is reported as 4.92% (active). With CCCc1ccc(S(=O)(=O)N2CCN(C(=O)c3cc(C)on3)CC2)cc1 the inhibition was -0.87% (inactive). Cc1ccc(NC(=O)CN2CCC(C(N)=O)CC2)cc1[N+](=O)[O-] was tested, and the inhibition was 0.4% (inactive). In the case of CC(C)CNS(=O)(=O)c1ccc(C(=O)Nc2ccc3c(c2)OCO3)cc1, the inhibition is reported as 0.58% (inactive). In the case of O=[N+]([O-])c1ccc(C=NN=Cc2ccc([N+](=O)[O-])cc2)cc1, the inhibition is reported as 0.89% (inactive). COc1cc(/C=N/N2CCN(c3ccccc3)CC2)ccc1OC(C)=O was tested, and the inhibition was -0.26% (inactive). COC(=O)C[C@H]1C[C@@H]2c3cc(N(C)C)ccc3O[C@@H]2[C@H](CO)O1 was tested, and the inhibition was 1.14% (inactive).
